Assay outcomes (PubChem BioAssay)
Only some compounds are listed: those with a hit (about 1.3% of all), similar ones and a draw of the others.
IL-2 act = activates IL-2 in a cell-based reporter assay. IL-2 activation reporter assay, cell-based qHTS; stimulated with anti-CD3/CD4/CD28 beads; in transgenic mouse T cells. activation, % (series mostly up to about 46 µM). hit rate 0.065% among 360,000. AID 652025; in the data active means activation above about 50%; inconclusive means mostly about 30% to 49%; further: 0% is about no effect
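Unstimulated transgenic mouse T cells preincubated 60 min with compound, then stimulated with anti-CD3/anti-CD4-coated beads plus anti-CD28 for 18 h at 37 degrees C. IL-2 response read as EGFP and DsRed fluorescence by plate cytometry.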
PKM2 activator = PKM2 (human) enzyme activation; purified PKM2, Kinase-Glo ATP luminescence, activation; response scale: 0% is enzyme alone, no compound; hit rate 0.34% among 260,000; Potency, µM (series often up to 57.5 µM), without a hit: top-dose activation, hits mostly activators; AID 1631; further: potency means the concentration at half of the fitted maximal effect; on the % scale 0 is the no-effect control and ±100 the full control effect; nearly all actives have a fitted effect of over 55% in size
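Purified hPK-M2 (>95% pure) converted ADP (0.1 mM final) to ATP with 0.5 mM PEP in 50 mM imidazole pH7.2, KCl, MgCl2, Tween 20, BSA; 1 h at room temperature. ATP detected by Kinase-Glo luminescence.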
BRCA1 expr act = activators of BRCA1 expression | MCF7-BRCA1-FFLuc reporter, luminescence, 48 h; response scale: scaled: vehicle 0%, 10 µM genistein 100% | Potency, µM (top dose mostly 46.1 µM), for the others: top-dose activation, most hits filed as activators | hit rate 1.1% among 380,000 | AID 624202; further: potency means the concentration at half of the fitted maximal effect; nearly all actives have a fitted effect of over 80% in size
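48 h compound treatment of MCF7-BRCA1-FFLuc cells (phenol-red free MEM, 37 °C), then 15 min with luciferase substrate and luminescence imaging.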
Anesthetic bind = binds horse apoferritin like a general anesthetic; P02791; apoferritin/1-aminoanthracene competitive binding, fluorescence; Potency, µM (series often up to 77.5 µM), for the others: at the top dose activity change, negative = displacement, actives largely listed as inhibitors; hit rate 0.074% among 350,000; further: potency means the concentration at half of the fitted maximal effect; on the % scale 0 is the no-effect control and ±100 the full control effect; nearly all actives have a fitted effect of over 20% in size
Target sequence (P02791 2-175 limits assumed): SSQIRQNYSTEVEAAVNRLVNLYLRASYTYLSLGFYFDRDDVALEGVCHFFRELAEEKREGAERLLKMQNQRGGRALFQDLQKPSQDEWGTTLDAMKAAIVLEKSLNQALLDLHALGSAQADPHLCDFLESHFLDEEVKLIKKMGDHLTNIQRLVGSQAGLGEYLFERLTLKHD
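Horse-spleen apoferritin (10 uM) in 50% saturated 1-aminoanthracene in PBS was incubated 10 min at room temperature with compound. Fluorescence (ex 380, em 535 nm) was normalized to free and bound 1-AMA, with concentration-response fitted by a four-parameter Hill equation.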
Integrin act MD = activators of alpha7 integrin expression for muscular dystrophy. alpha7betagal myoblasts, beta-gal FDG fluorescence, 48 h. Potency, µM (doses to about 38.3 µM), for inactives: top-dose activation, most hits filed as activators. hit rate 0.064% among 350,000. AID 624291;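 further: potency means the concentration at half of the fitted maximal effect; 100% = response of the positive control SU9516; nearly all actives have a fitted effect of over 60% in size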
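Alpha7betagal+/- myoblasts (passage 13) were plated 16-24 hr, then exposed to compounds (1:260 dilution of DMSO stock) for 48 hours at 37C. After MPER lysis, β-galactosidase reporter activity was read as FDG fluorescence (ex 480/em 540) after 30 minutes.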
The depositor's hits bear a star; ? = inconclusive; · = not tested or not shown; [ ] = remark or other dose. Unless noted, the call rests on the fitted dose curve; in most records, active means well fitted curve in the direction sought with a large enough effect; inconclusive means small, poorly fitted or top-dose-only effect, or another doubt; inactive means no such curve, though single readings can be large; an effect the other way counts as inactive or inconclusive.

SMILES | IL-2 act | PKM2 activator | BRCA1 expr act | Anesthetic bind | Integrin act MD
S=C(NCc1ccco1)Nc1ccc(Cl)cc1Cl | 0 | -4% | 7.9µM* | 4% | 22%
COc1ccccc1N1CCN(c2ccc(=O)n(CC(=O)NCc3ccc(F)cc3)n2)CC1 | · | · | · | -13% | ·
Cn1cccc1C(=O)NNC(=O)COc1ccccc1F | -1 | 1% | 13µM* | -3% | 34%
COc1ccccc1CNc1ncnc2c1nnn2C | · | · | · | -4% | ·
Cc1cc(N/N=C/c2cccc(Br)c2)nc2ccccc12 | 0 | 8% | ? | 2% | 6%
CCn1c(SCC(=O)N/N=C/C=C\c2ccco2)nc2ccccc21 | -4 | ? | -14% | ? | -4%
COc1cccc2nccc(/C=C/c3ccc(N(C)C)cc3)c12 | · | · | -27% | · | ·
Cc1ccc(C)c(Cn2cc(CCC(=O)NC3CCCCC3)c3ccccc32)c1 | · | · | · | -8% | ·
COc1cc2c(cc1N)-c1ccc(N)cc1C2 | -6 | · | 7.9µM* | · | 33%
O=c1c2c3c(sc2nc2n1CCCCC2)CCCC3 | -1 | 3% | 4.5µM* | -16% | -19%
Cc1ccccc1Cn1ccc(-c2ccc3c(c2)OCO3)n1 | -1 | 1% | ? | -5% | -19%
O=C(CSc1ccccc1)Nc1ccc(N2CCOCC2)c(F)c1 | 2 | -2% | 7.9µM* | -6% | 12%
Cc1ccc2oc(-c3ccco3)cc(=O)c2c1 | -2 | 4% | 3.5µM* | -12% | -3%
O=C(COc1ccc(Br)cc1Cl)NC(=O)Nc1ccc2c(c1)OCCO2 | -1 | 10% | 11µM* | -10% | -6%
CCCCCCC[n+]1c(/C=C/c2ccc(N(C)C)cc2)sc2ccccc21 | · | · | -12% | · | ·
CN(C)c1ccc(/C=C/c2ccnc3ccccc23)cc1Br | · | · | 0% | · | ·
CC1(C)CC(=O)c2cnc(N3CCc4ccccc4C3)nc2C1 | -2 | -5% | 7.1µM* | -13% | -13%
CCc1sc(C(=O)Nc2ccc(NC(C)=O)cc2)cc1C | -1 | -18% | 15% | -6% | -20%
Fc1cccc(Cl)c1Cn1nnc(-c2ccc3c(c2)OCO3)n1 | -3 | -2% | 8.9µM* | -5% | -1%
O=S(=O)(c1ccccc1)c1ccc(NCc2ccco2)cc1 | 1 | 32µM* | 3% | -22% | 12%
Cc1cc(N2C(=O)C=CC2=O)c([N+](=O)[O-])cc1C | -3 | 5.6µM* | -33% | 7% | -69%
Cc1ccc(NC(=S)N2CCC(c3ccc(C)cc3)C2)cc1 (stereo not given) | 0 | -3% | 11µM* | -6% | ?
O=C(Nc1ncc(Cl)cn1)c1cccs1 | 0 | -19% | 13µM* | -6% | 9%
Cc1csc(SCC(=O)Nc2nccs2)n1 | 5 | · | -5% | · | -9%
C#C[C@]1(O)CC[C@H]2[C@H]3CCc4cc(O)ccc4[C@@H]3CC[C@@]21C | · | · | · | -14% | ·
SMILES | IL-2 act | PKM2 activator | BRCA1 expr act | Anesthetic bind | Integrin act MD
CCOC(=O)c1c(-c2ccccc2)csc1NC(=O)c1cc(-c2ccc(Cl)cc2)on1 | · | · | · | 2% | ·
NCCc1nnc(SCc2c(F)cccc2Cl)o1 | -2 | -1% | -1% | ? | 8%[7.66 µM]
CCN(CC)CCNC(=O)CCn1c(=O)c2cccn2c2cccnc21 | · | · | · | -11% | ·
COc1cccc(CNC(=O)CCCn2ncn3c(cc4occc43)c2=O)c1OC | · | · | 12% | -1% | ·
Cc1ccc(S(=O)(=O)N2CCCc3cc(NS(=O)(=O)c4cc(F)ccc4F)ccc32)cc1 | · | · | · | 81% | ·
Cc1ccc(CC(=O)N/N=C/c2ccc3c(c2)OCO3)cc1 | -2 | -3% | 8.9µM* | -17% | -11%
O=C1c2ccccc2CN1c1ccccc1 | -1 | -16% | 6.3µM* | -13% | 0%
O=C(COc1ccc(-c2nnco2)cc1)N1CCN(S(=O)(=O)c2ccc3ccccc3c2)CC1 | 0 | 7.1µM* | -39% | -2% | -11%
Clc1ccc(-c2nnc(-c3cccnc3)o2)cc1 | 0 | -5%[11.5 µM] | 7.9µM* | 29% | 6%
